High-throughput results deposited in PubChem by several laboratories.
Mtb FBA inh = inhibitors of M. tuberculosis fructose-bisphosphate aldolase | P9WQA3 | hit rate 2.3% among 360,000 | purified M. tuberculosis FBA, fluorescence read-out | inhibition, % at 1 µM; in the data active = inhibition above about 27%;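 note: 0% = vehicle and 100% = reference inhibitor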
Mtb bLac sens = beta-lactam sensitization of Mtb H37Rv; M. tuberculosis H37Rv growth with meropenem, percent inhibition; inhibition, % at 25 µM; hit rate 0.27% among 330,000; AID 434955;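 note: growth measured after seven days incubation then overnight dye step; 0% = bacteria only wells and 100% = bacteria with antibiotic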
Rv3671c protease = inhibits the M. tuberculosis serine protease Rv3671c; P9WHR9; inhibition, % at 5.96 µM; hit rate 0.048% among 320,000; AID 2606; in the data active = inhibition above about 38%;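 note: extracellular domain of Rv3671c used as enzyme; 0% = enzyme with DMSO and 100% = no enzyme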
Target sequence (P9WHR9 whole entry, looked up, the tested form may be a part): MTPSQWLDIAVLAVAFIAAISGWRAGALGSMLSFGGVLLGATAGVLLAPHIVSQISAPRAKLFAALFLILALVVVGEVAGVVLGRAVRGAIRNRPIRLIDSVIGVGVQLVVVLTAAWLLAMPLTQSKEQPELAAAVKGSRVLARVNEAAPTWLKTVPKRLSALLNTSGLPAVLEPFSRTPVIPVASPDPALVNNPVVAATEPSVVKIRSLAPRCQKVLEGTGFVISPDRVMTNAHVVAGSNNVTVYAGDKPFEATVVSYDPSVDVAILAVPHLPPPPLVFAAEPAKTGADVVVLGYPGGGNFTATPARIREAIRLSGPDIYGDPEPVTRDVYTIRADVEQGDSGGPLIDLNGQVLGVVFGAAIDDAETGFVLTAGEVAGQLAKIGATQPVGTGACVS
Mtb UGM inh = inhibitors of M. tuberculosis UDP-galactopyranose mutase | P9WIQ1 | inhibition, % at 10 µM | hit rate 0.06% among 320,000 | purified UGM, fluorescence polarization probe displacement; in the data active = inhibition above about 10%, passing the limit was not always enough
GDH-TPI counter-1 = counter-screen for M. tuberculosis FBA inhibitors: GDH-TPI coupled enzymes; GDH-TPI coupled enzyme counterscreen, NADH absorbance; inhibition, % at 4.8 µM; hit rate 1.2% among 360,000; in the data active = inhibition above about 30%;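 note: 0% = DMSO wells and 100% = wells lacking the enzyme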
RecA splice inh = Mtb RecA intein splicing inhibition; cell-free RecA intein splicing, fluorescence; inhibition, % (no concentration beside the values); hit rate 0.75% among 290,000; in the data active = inhibition above about 30%;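 note: 0% = vehicle wells and 100% = reference inhibitor control wells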
Mtb FBA inh conf = Mtb FBA inhibition, confirmed; inhibition, % at 1 µM; shares compounds with Mtb FBA inh; purified M. tuberculosis FBA, fluorescence read-out; hit rate 78% among 5,600; AID 651616; in the data active = inhibition above about 27%;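 note: 0% = vehicle wells and 100% = reference inhibitor wells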
GDH-TPI counter-2 = counter-screen for M. tuberculosis FBA inhibitors: GDH-TPI coupled enzyme inhibition; hit rate 81% among 5,600; AID 652141; GDH-TPI coupled enzyme counterscreen, fluorescence; shares compounds with Mtb FBA inh; inhibition, % at 1 µM; in the data active = inhibition above about 10%
GDH-TPI DR = GDH-TPI dose response counter-screen for Mtb FBA; AID 652145; GDH-TPI coupled enzyme assay, fluorescence, artifact counterscreen; IC50, µM; hit rate 79% among 170; shares compounds with Mtb FBA inh
Active calls of the source: *. Hits are enriched below; roughly 4% of the tested compounds scored in any of these assays. Unless noted, the rule behind the calls is not given here.

`Cc1cc(C)c(C(O)c2ncc(-c3cccc4ccccc34)[nH]2)c(C)c1` (configuration not stated) gave Mtb FBA inh 57.0*, GDH-TPI counter-1 14.3, Mtb FBA inh conf 89.2* and GDH-TPI counter-2 69.0*.
For CS(=O)(=O)c1ccc2nc(NC(=O)CCNC(=O)c3ccc(Cl)cc3)sc2c1 the results were Mtb FBA inh -1.2 and GDH-TPI counter-1 13.5.
Screening COc1cccc(C(=O)NCC2(c3ccccc3)CCCC2)c1OC returned Mtb FBA inh -2.5, Mtb bLac sens 2.4, Rv3671c protease 2.4, Mtb UGM inh -0.9, GDH-TPI counter-1 -1.9 and RecA splice inh 8.3.
`O=C1CC(=Nc2ccc([N+](=O)[O-])cc2)NN1c1c(Cl)cc(Cl)cc1Cl` gave Mtb FBA inh -3.5 and GDH-TPI counter-1 13.4.
Screening O=C(Nc1cccc2ccccc12)N1CCN(c2ncccn2)CC1 returned Mtb FBA inh 49.7*, Mtb bLac sens 1.1, Rv3671c protease -0.3, Mtb UGM inh -0.1, GDH-TPI counter-1 7.3, RecA splice inh 0.4, Mtb FBA inh conf active and GDH-TPI counter-2 active.
For CCN(CC)CCC(C)OC(c1ccccc1)c1ccccc1 (configuration not stated) the results were Mtb FBA inh 6.6, Mtb bLac sens -2.9, Rv3671c protease -0.8, Mtb UGM inh 1.6, GDH-TPI counter-1 -2.9 and RecA splice inh 2.5.
Screening CCOC(=O)C1(C)CCCN1C(=O)c1ccc(C(F)(F)F)nc1C (configuration not stated) returned Mtb FBA inh -0.7 and GDH-TPI counter-1 8.0.
`CSc1ccc(/C=C(\C(=O)O)c2ccc(S(=O)(=O)N3CCCCC3)s2)cc1` gave Mtb FBA inh 37.4*, Mtb bLac sens 2.9, Rv3671c protease -1.8, Mtb UGM inh 1.3, GDH-TPI counter-1 29.1, RecA splice inh 2.4, Mtb FBA inh conf 1.2 and GDH-TPI counter-2 -5.1.
For CCC1(c2ccc(Cl)cc2)NC(=O)N(CC(=O)NC2CCCC(C)C2C)C1=O (configuration not stated) the results were Mtb FBA inh -1.8 and GDH-TPI counter-1 0.3.
Nc1nc2ccccc2nc1N was read as Mtb FBA inh 50.6*, Mtb bLac sens 7.5, Rv3671c protease 2.5, Mtb UGM inh -1.9, GDH-TPI counter-1 3.4, RecA splice inh -2.9, Mtb FBA inh conf 68.9* and GDH-TPI counter-2 60.7*.
O=C(NC(=O)N1CCN(c2ccc([N+](=O)[O-])cn2)CC1)c1c(Cl)cccc1Cl was read as Mtb bLac sens -8.0, Rv3671c protease 5.3, Mtb UGM inh 0.3 and RecA splice inh -1.1.
For Cc1ccc(NCC(=O)c2ccccc2)cc1Cl the results were Mtb FBA inh 0.9, Mtb bLac sens 95.7, Rv3671c protease -1.8, Mtb UGM inh 0.4, GDH-TPI counter-1 1.6 and RecA splice inh -0.5.
COc1ccccc1N=Cc1c(O)n(C)c(=O)n(C)c1=O was read as Mtb FBA inh 2.2, Mtb bLac sens 1.3, Rv3671c protease 4.7, Mtb UGM inh 1.6, GDH-TPI counter-1 20.4 and RecA splice inh -4.2.
`CCOC(=O)c1ccc(NC(=O)Cn2nnc(-c3ccccc3C)n2)cc1` gave Mtb FBA inh -9.8, Mtb bLac sens 88.1, Rv3671c protease -67.9, Mtb UGM inh 2.2, GDH-TPI counter-1 -5.3 and RecA splice inh 2.8.
CCOC(=O)c1ccc(NC(=O)NCc2ccc(OC)cc2)cc1 was read as Mtb FBA inh 1.0, Mtb bLac sens 1.9, Rv3671c protease -27.3, Mtb UGM inh -5.6, GDH-TPI counter-1 3.1 and RecA splice inh 1.8.
COc1ccc(CNC(=O)c2ccc(Cn3cc(Cl)cn3)o2)cc1 was read as Mtb FBA inh -3.9, Mtb bLac sens 1.4, Rv3671c protease 1.7, Mtb UGM inh 0.4, GDH-TPI counter-1 0.7 and RecA splice inh 2.8.
COc1ccc(C(O)c2ncc(-c3cccc4ccccc34)[nH]2)cc1F (configuration not stated) was read as Mtb FBA inh 40.8*, GDH-TPI counter-1 3.6, Mtb FBA inh conf 35.5* and GDH-TPI counter-2 35.8*.
For O=C(c1cccs1)N1CCc2c([nH]c3ccccc23)C1c1ccccn1 (configuration not stated) the results were Mtb FBA inh 33.8*, Mtb bLac sens 2.9, Rv3671c protease -1.1, Mtb UGM inh 0.8, GDH-TPI counter-1 6.5, RecA splice inh 3.4, Mtb FBA inh conf 0.8 and GDH-TPI counter-2 -4.6.
For CCN(CC)CCCNc1cc(C(F)(F)F)c(C#N)c2nc3ccccc3n12 the results were Mtb FBA inh 14.4, Mtb bLac sens 7.9, Rv3671c protease 0.3, Mtb UGM inh 1.6, GDH-TPI counter-1 -4.3 and RecA splice inh inactive.
COc1ccc2nc(NCCCNC(=O)c3cc(OC)c(OC)c(OC)c3)c(C#N)cc2c1 was read as Mtb FBA inh 31.7*, Mtb bLac sens inconclusive, Rv3671c protease 8.1, Mtb UGM inh -0.3, GDH-TPI counter-1 8.4, RecA splice inh -393.1, Mtb FBA inh conf 13.0, GDH-TPI counter-2 -4.7 and GDH-TPI DR 4.38*.
COCc1[nH]nc2c1C(c1cc(OC)c(O)c(OC)c1)C(C#N)=C(N)O2 (configuration not stated) was read as Mtb FBA inh -1.7, Mtb bLac sens 2.2, Rv3671c protease -1.6, Mtb UGM inh -2.6, GDH-TPI counter-1 4.6 and RecA splice inh -4.1.
`O=C(Nc1cccc2ccccc12)N1CCN(c2ccccc2)CC1` gave Mtb FBA inh 27.1*, Mtb bLac sens 6.5, Rv3671c protease 3.9, Mtb UGM inh -1.7, GDH-TPI counter-1 4.2, Mtb FBA inh conf 115.1* and GDH-TPI counter-2 99.9*.
For CCCn1c(-c2cccc(F)c2)nc2c1c(=O)[nH]c(=O)n2Cc1ccccc1 the results were Mtb FBA inh 5.8, Mtb bLac sens -1.1, Rv3671c protease -5.1, Mtb UGM inh -0.7, GDH-TPI counter-1 -0.7 and RecA splice inh -0.4.
Screening CCOC(=O)c1c(NC(=O)Cn2nnc(-c3ccccc3Cl)n2)sc(C)c1C returned Mtb FBA inh 109.5*, Mtb bLac sens 2.6, Rv3671c protease 3.9, Mtb UGM inh 0.5, GDH-TPI counter-1 9.8, RecA splice inh 0.4, Mtb FBA inh conf 0.4 and GDH-TPI counter-2 -5.3.
